What all share (test): DAPPL (digital affinity profiling via proximity ligation, sequencing); 10 mM Tris-HCl pH 7.5, 50 mM NaCl, 1 mM DTT, 4% glycerol, room temperature, 30 min; GST-TFs on glutathione beads, 16-mer random dsDNA library, 0.1% formaldehyde crosslink after washing; high values mean tight binding
Common to all, as to details: protein: recombinant; tags: N-terminal GST; dsDNA, one strand shown

One assay addresses T1, FLI1 (Homo sapiens, UniProt Q01543 1-452).
T1 sequence: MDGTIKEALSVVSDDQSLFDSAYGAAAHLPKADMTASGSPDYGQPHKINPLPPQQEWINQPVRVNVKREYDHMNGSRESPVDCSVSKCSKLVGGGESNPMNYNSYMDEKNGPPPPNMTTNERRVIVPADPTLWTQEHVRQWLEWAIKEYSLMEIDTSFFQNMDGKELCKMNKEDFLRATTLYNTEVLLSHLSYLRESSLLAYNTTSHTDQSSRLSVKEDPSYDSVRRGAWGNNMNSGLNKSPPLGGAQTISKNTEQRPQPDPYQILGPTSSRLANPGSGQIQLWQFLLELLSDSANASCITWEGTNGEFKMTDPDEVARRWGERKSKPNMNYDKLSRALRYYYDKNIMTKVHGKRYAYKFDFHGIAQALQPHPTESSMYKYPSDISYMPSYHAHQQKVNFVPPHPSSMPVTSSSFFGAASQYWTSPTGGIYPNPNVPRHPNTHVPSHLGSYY
Put shortly: (§1)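 Each value of binding signal is a hexamer's read frequency for a factor divided by the same hexamer's frequency in the tag-only sample. Barcoded, bead-captured GST fusions of human transcription factors made in yeast were pooled with that sample and incubated with 200 nmole of a random double-stranded 16-mer DNA library in Tris/NaCl/DTT/glycerol buffer at room temperature for 30 min. Washing, 0.1% formaldehyde crosslinking, proximity ligation, PCR and Illumina NextSeq500 sequencing followed.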

Another assay concerns the target T2, ELK1 (Homo sapiens, UniProt P19419 1-428).
T2 sequence: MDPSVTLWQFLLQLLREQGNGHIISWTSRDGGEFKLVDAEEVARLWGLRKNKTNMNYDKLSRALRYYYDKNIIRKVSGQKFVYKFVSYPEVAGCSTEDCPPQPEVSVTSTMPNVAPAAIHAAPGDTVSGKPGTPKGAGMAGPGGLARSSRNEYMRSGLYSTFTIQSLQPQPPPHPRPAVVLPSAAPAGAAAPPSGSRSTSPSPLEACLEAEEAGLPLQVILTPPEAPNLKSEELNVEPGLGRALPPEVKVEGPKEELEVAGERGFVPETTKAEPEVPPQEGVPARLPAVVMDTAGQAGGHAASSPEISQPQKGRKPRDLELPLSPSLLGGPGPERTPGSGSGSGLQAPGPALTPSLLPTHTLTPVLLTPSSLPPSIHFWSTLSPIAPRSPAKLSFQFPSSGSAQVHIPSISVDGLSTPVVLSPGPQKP
In outline: as §1

The target of the next assay is T3, GABPA (Homo sapiens, UniProt Q06546 1-454).
T3 sequence: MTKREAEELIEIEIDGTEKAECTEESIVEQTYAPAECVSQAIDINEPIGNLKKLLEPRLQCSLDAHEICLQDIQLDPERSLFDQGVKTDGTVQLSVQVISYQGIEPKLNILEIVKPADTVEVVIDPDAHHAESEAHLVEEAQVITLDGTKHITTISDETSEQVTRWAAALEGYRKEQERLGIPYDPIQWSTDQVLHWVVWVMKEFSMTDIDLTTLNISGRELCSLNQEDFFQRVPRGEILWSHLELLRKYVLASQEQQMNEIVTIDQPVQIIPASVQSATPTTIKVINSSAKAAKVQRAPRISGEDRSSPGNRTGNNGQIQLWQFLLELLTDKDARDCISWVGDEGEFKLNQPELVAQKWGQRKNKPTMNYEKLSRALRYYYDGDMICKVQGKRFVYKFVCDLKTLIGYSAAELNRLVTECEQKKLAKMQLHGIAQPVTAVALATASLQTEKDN
In outline: as §1

The next assay has as its target T4, ERG (Homo sapiens, UniProt P11308 1-479).
T4 sequence: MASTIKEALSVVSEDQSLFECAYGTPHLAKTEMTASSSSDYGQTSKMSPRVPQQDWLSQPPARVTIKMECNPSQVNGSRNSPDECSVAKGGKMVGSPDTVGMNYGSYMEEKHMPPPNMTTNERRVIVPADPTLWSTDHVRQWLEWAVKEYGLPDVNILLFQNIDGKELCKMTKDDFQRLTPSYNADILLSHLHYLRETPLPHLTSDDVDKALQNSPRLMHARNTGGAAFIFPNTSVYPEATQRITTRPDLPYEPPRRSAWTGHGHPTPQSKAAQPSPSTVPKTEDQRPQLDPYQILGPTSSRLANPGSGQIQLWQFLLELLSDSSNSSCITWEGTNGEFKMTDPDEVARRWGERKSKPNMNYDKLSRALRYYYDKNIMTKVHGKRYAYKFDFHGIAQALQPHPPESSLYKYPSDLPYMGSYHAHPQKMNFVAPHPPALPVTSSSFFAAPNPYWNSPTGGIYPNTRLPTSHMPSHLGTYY
In outline:
as §1

The next assay addresses ELF1 (Homo sapiens, UniProt P32519 1-619). In outline:
as §1

Another assay concerns the target T5, EHF (Homo sapiens, UniProt Q9NZC4 1-300).
T5 sequence: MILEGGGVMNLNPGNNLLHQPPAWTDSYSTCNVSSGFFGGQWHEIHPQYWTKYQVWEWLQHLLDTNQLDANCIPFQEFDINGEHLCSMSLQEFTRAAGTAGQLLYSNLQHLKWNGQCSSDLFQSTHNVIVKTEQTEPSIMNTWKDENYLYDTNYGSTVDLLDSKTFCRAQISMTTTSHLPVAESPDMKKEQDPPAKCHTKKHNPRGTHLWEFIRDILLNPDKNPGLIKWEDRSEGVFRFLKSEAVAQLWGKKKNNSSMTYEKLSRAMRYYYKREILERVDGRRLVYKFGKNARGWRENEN
In outline: as §1

The target in another assay is SPI1 (Homo sapiens, UniProt P17947 1-270). In outline:
as §1

The next assay concerns the target SPIB (Homo sapiens, UniProt Q01892 1-262). In outline:
as §1

In the next assay the target is T6, ELK3 (Homo sapiens, UniProt P41970 1-407).
T6 sequence: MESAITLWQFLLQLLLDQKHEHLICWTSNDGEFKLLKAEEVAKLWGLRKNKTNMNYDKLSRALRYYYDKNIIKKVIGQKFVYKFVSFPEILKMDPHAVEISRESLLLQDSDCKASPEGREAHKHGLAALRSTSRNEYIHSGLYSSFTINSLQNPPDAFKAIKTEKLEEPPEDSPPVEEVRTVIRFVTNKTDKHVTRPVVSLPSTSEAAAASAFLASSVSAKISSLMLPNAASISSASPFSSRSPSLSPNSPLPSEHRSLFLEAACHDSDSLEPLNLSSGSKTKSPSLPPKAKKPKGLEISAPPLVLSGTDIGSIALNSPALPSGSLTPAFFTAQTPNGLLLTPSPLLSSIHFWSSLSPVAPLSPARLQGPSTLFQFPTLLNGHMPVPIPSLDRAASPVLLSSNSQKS
Put shortly: as §1

The target of a further assay is T7, FEV (Homo sapiens, UniProt Q99581 1-238).
T7 sequence: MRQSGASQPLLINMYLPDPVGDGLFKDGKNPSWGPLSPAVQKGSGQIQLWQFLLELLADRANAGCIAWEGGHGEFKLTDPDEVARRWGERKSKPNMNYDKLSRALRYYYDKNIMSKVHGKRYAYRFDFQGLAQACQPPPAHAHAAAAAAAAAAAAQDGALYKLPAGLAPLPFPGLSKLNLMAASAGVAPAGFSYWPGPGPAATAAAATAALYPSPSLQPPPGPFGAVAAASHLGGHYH
In outline: as §1

Another assay addresses ETV5 (Homo sapiens, UniProt P41161 1-510). Put shortly:
as §1

The next assay has as its target T8, SPIC (Homo sapiens, UniProt Q8N5J4 1-248).
T8 sequence: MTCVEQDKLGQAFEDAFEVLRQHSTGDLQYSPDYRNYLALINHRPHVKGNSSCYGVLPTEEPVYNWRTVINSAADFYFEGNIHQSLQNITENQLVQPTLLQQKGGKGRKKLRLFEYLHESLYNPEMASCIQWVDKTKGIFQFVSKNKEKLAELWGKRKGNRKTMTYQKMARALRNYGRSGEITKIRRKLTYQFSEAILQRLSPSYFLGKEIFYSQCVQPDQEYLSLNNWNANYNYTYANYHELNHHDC
In outline:
as §1

The next assay concerns the target ELF4 (Homo sapiens, UniProt Q99607 1-663). Put shortly: as §1
For a further assay, the target named is T9, ELK4 (Homo sapiens, UniProt P28324-2 1-405).
T9 sequence: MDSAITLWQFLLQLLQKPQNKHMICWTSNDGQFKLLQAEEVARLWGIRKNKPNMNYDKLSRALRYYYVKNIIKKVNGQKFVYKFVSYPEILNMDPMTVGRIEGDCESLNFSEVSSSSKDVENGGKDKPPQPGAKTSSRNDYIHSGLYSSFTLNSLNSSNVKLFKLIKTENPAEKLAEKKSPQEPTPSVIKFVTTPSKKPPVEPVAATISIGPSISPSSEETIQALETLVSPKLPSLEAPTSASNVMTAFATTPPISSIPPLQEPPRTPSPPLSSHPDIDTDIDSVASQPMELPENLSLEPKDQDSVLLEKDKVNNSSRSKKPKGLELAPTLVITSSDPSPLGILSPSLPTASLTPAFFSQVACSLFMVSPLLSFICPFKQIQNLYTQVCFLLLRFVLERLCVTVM
Put shortly:
as §1

In another assay the target is T10, ETV2 (Homo sapiens, UniProt O00321 1-342).
T10 sequence: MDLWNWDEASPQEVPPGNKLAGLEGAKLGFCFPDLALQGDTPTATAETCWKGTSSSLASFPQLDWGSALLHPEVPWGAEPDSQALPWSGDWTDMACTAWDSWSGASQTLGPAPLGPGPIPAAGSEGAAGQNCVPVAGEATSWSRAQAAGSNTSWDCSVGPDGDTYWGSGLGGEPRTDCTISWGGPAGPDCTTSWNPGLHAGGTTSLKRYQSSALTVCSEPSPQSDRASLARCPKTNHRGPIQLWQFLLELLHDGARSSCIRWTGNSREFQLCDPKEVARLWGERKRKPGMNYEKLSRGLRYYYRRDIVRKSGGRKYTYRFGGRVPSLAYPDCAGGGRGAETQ
In outline:
as §1

Another assay deals with T11, ELF3 (Homo sapiens, UniProt P78545 1-371).
T11 sequence: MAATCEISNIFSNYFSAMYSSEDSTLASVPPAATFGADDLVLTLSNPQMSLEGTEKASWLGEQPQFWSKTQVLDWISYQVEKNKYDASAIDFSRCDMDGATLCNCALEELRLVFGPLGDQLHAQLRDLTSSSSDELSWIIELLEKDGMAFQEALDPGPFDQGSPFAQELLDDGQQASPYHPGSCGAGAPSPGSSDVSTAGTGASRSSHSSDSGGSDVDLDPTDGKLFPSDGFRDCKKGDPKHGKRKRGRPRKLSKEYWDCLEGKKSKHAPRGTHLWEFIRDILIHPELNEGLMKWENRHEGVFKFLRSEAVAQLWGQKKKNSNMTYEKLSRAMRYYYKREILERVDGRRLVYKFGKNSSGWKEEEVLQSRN
In outline: as §1

In a further assay the target is CRX (Homo sapiens, UniProt O43186 1-299). In outline:
as §1

The next assay addresses ETV1 (Homo sapiens, UniProt P50549 1-477). In outline: as §1

ELF1, sequence (P32519 whole entry): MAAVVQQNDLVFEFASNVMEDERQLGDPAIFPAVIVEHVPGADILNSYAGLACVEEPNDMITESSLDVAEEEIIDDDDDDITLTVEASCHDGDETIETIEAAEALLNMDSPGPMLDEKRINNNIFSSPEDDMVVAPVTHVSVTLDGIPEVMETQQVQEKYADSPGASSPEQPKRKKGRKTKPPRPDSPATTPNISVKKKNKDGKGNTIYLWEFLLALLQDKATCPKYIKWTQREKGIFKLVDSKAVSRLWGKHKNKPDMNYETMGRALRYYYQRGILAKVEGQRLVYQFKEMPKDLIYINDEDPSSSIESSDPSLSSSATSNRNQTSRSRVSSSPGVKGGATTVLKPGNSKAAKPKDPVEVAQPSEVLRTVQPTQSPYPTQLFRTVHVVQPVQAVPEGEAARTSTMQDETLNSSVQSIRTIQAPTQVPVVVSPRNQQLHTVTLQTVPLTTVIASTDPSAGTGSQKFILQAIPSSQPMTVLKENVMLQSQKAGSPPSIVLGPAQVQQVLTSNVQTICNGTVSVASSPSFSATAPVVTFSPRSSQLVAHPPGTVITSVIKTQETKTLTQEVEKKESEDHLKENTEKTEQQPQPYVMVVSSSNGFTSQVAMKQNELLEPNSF
ETV1, sequence (P50549 whole entry): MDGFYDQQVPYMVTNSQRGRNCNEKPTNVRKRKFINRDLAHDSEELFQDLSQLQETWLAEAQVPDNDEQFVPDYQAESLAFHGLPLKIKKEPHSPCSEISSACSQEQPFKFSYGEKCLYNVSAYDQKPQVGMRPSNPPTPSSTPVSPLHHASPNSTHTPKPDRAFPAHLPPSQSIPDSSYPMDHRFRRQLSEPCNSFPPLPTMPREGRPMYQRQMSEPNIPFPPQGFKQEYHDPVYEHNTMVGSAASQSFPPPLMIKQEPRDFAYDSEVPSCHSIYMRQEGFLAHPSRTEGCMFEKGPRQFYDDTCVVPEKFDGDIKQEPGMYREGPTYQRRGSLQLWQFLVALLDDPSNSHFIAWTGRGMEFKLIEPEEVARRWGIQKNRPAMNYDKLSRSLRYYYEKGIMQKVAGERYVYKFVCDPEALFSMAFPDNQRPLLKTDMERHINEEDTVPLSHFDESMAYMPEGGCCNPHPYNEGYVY
SPIB, sequence (Q01892 whole entry): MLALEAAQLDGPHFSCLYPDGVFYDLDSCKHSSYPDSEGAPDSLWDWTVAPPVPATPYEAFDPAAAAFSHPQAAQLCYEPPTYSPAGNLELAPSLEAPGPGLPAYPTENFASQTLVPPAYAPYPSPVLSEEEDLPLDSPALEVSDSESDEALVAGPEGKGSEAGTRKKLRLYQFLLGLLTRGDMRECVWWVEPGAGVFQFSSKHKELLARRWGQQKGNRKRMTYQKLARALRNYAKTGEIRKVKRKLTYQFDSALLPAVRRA
ETV5, sequence (P41161 whole entry): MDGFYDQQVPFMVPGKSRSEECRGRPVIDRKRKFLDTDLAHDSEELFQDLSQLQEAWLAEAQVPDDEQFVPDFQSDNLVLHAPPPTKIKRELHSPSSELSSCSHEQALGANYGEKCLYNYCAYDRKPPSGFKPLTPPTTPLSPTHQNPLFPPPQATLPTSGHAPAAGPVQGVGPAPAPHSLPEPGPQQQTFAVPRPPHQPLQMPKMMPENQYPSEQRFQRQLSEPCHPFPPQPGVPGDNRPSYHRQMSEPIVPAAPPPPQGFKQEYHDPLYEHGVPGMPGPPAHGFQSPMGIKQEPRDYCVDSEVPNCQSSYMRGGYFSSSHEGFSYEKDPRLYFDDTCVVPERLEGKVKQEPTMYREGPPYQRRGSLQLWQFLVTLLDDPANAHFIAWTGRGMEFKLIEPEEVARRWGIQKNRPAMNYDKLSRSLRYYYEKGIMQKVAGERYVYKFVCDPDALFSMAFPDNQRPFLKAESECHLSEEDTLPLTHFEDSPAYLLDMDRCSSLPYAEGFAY
ELF4, sequence (Q99607 whole entry): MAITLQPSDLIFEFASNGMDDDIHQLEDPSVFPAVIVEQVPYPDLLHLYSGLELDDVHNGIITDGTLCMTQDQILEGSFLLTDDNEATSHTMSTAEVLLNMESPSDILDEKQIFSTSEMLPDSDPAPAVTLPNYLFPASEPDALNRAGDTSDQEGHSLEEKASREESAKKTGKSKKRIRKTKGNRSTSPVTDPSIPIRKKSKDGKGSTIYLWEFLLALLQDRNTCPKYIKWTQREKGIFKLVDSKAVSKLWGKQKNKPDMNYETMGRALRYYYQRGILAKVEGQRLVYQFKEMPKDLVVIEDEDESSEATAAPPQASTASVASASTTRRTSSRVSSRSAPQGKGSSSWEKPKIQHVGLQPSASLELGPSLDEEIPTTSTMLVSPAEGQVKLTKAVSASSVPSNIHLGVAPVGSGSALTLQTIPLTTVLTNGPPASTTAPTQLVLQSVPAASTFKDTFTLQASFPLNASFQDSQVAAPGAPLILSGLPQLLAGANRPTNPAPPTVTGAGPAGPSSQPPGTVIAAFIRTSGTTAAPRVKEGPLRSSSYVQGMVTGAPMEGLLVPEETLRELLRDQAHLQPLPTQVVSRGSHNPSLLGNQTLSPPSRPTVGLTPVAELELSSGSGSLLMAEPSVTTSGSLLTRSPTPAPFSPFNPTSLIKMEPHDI
CRX, sequence (O43186 whole entry): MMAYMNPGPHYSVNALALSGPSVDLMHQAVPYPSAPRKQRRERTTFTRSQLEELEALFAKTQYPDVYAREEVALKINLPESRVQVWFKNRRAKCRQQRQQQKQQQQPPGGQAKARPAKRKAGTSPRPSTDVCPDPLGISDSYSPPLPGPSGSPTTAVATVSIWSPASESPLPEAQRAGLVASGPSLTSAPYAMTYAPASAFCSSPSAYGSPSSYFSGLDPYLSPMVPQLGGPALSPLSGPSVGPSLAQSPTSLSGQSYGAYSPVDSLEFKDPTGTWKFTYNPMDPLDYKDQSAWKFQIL

As to TGTATA, the binding signal with FLI1 is 1.08 fold enrichment (6-mer frequency, TF over GST control); with ELK1 it was 1.11 fold enrichment (6-mer frequency, TF over GST control); with GABPA, 1.02 fold enrichment (6-mer frequency, TF over GST control); with ERG, 1.03 fold enrichment (6-mer frequency, TF over GST control); in the assay with ELF1, 1.04 fold enrichment (6-mer frequency, TF over GST control); with EHF, 1.18 fold enrichment (6-mer frequency, TF over GST control). Moreover, the binding signal with SPI1 was 1.03 fold enrichment (6-mer frequency, TF over GST control); with SPIB it was 1.19 fold enrichment (6-mer frequency, TF over GST control); in the assay with ELK3, 1.15 fold enrichment (6-mer frequency, TF over GST control); in the assay with FEV, 1.02 fold enrichment (6-mer frequency, TF over GST control); in the assay with ETV5, 1.15 fold enrichment (6-mer frequency, TF over GST control); in the assay with SPIC, 1.07 fold enrichment (6-mer frequency, TF over GST control). For the same sequence, the binding signal in the assay with ELF4 is 1.06 fold enrichment (6-mer frequency, TF over GST control); in the assay with ELK4, 1.22 fold enrichment (6-mer frequency, TF over GST control); with ETV2, 1.04 fold enrichment (6-mer frequency, TF over GST control); with ELF3, 1.02 fold enrichment (6-mer frequency, TF over GST control); with CRX, 1.03 fold enrichment (6-mer frequency, TF over GST control); with ETV1, 1.16 fold enrichment (6-mer frequency, TF over GST control).
Regarding CCCAAC, the binding signal in the assay with FLI1 is 1.13 fold enrichment (6-mer frequency, TF over GST control); with ELK1 it was 1.14 fold enrichment (6-mer frequency, TF over GST control); in the assay with GABPA it was 1.09 fold enrichment (6-mer frequency, TF over GST control); with ERG it was 1.15 fold enrichment (6-mer frequency, TF over GST control); in the assay with ELF1 it was 1.13 fold enrichment (6-mer frequency, TF over GST control); with EHF it was 1.16 fold enrichment (6-mer frequency, TF over GST control). The binding signal was 1.07 fold enrichment (6-mer frequency, TF over GST control) in the assay with SPI1; 1.11 fold enrichment (6-mer frequency, TF over GST control) with SPIB; 1.02 fold enrichment (6-mer frequency, TF over GST control) with ELK3; 1.17 fold enrichment (6-mer frequency, TF over GST control) in the assay with FEV; 1.11 fold enrichment (6-mer frequency, TF over GST control) with ETV5; 1.17 fold enrichment (6-mer frequency, TF over GST control) with SPIC. Besides, the binding signal with ELF4 was 1.22 fold enrichment (6-mer frequency, TF over GST control); in the assay with ELK4 it was 1.18 fold enrichment (6-mer frequency, TF over GST control); with ETV2, 1.03 fold enrichment (6-mer frequency, TF over GST control); with ELF3, 1.17 fold enrichment (6-mer frequency, TF over GST control); in the assay with ETV1 it was 1.13 fold enrichment (6-mer frequency, TF over GST control).

The values are drawn from PMC7862700, “An all-to-all approach to the identification of sequence-specific readers for epigenetic DNA modifications on cytosine”.
